The source of these data is PubChem BioAssay AID2806 (Sanford-Burnham Center for Chemical Genomics, 2010).

About 660 (0.2%) of roughly 330,000 compounds were called active.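 Rule for the calls: active = inhibition of at least 40% at 10 µM in the primary screen; inactive = the rest.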 Many of the other results were omitted from the sample, so actives are more common in it than they were.

For the test, the system named is intestinal alkaline phosphatase [Mus musculus]. The test can be described thus: mouse intestinal phosphatase enzyme inhibition – biochemical, luminescence, uHTS, primary screen (AID 2806).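 Note: plate controls were DMSO with enzyme for no effect and no enzyme wells for full effect.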 The conditions noted are these: purified mouse IAP, CDP-Star luminescence, 30 min; at 10 µM; active compounds read high.
Broadly, the inhibition is the drop in the measured response relative to a control, in per cent. For `Oc1ccc2c3c1OC1[C@H](O)CC[C@@]4(O)[C@@H](C2)N(CC2CC2)CC[C@]314` (stereo not given in full), the inhibition was 1.2% (inactive).

For `CNCC(O)c1cc(F)c(OCc2ccccc2)c(OCc2ccccc2)c1F` (stereo not given), the inhibition was 5.2% (inactive).

For the molecule `CSc1ccc(C(=O)C2CCCN(Cc3ccn[nH]3)C2)cc1` (stereo not given), the inhibition is -3.6% (inactive).

Regarding `COc1ccc(N2C(=O)/C(=C/c3ccco3)C(=O)NC2=S)cc1`, the inhibition is 42.1% (active).

Take `O=C1NC(=O)N(Cc2ccco2)C(=O)/C1=C\c1cccn1CCOc1ccccc1`: the inhibition is 40.7% (active).

As for `CC1CCCCN1Cc1cccnc1` (stereo not given), the inhibition is 0.7% (inactive).

Turning to `Cc1cc(C(=O)OCC(=O)Nc2c(F)cccc2F)c(C)n1C1CC1`, the inhibition was 7.2% (inactive).

As to `COC(=O)C1=C(c2cc3ccccc3s2)C[C@@H]2CC[C@H]1N2C(=O)NCc1cccc2ccccc12`, the inhibition was 1% (inactive).

As for `O=Cc1cn(Cc2ccc(F)cc2Cl)c2ccccc12`, the inhibition is -2% (inactive).

With `O=C1NC(=O)N(Cc2ccco2)C(=O)/C1=C\c1ccc(-c2ccc(F)cc2)o1`, the inhibition was 64.1% (active).

Take `O=C1NC(=O)N(CCc2ccc(F)cc2)C(=O)/C1=C/C=C/c1ccccc1`: the inhibition was 1.6% (inactive).

For `COc1cccc(N2C(=O)NC(=O)/C(=C\c3ccc([N+](=O)[O-])s3)C2=O)c1`, the inhibition was 34.9% (inactive).

Take `O=C(O)COc1ccccc1/C=C1\C(=O)NC(=O)N(CCC2=CCCCC2)C1=O`: the inhibition is 0.6% (inactive).

`O=C1NC(=O)N(c2ccccc2)C(=O)/C1=C/c1ccc([N+](=O)[O-])s1`: the inhibition was 26.5% (inactive).

Regarding `COc1ccc2c(c1)[C@]13CCCCC1C(C2)N(C)CC3` (stereo not given in full), the inhibition is 0.8% (inactive).
